Compounds with a hit are over-represented: about 2.8% of the library has one in this group of screens.
SENP8 block-1: human SENP8 protease inhibitors, primary screen, biochemical, fluorescence, Nedd8 protein substrate, uHTS. 0.64% of 360,000 active. Sentrin-specific protease 8 (Homo sapiens), Q96LD8. recombinant SENP8. AID 602440, 2012. inhibition, % at 20 µM; in the data active = inhibition mostly above about 40%, no sharp cut-off; inactive = mostly below about 27%
Target sequence (Q96LD8 whole entry, looked up): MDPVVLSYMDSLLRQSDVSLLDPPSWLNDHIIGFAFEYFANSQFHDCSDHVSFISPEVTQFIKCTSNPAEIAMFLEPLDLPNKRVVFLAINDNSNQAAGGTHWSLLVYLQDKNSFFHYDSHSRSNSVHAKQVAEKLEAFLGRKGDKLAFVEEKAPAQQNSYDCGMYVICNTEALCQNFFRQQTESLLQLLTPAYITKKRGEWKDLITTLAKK
SENP6 block: SENP6 protease inhibitors, primary screen, biochemical, luminescence, uHTS; 1.8% of 330,000 active; inhibition, % at 10 µM; Recombinant SENP6 catalytic domain, aminoluciferin luminescence; Sentrin-specific protease 6 (Homo sapiens), Q9GZR1;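 active = inhibition above about 50% at the single tested dose, limit read from the data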;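 note: plate controls were DMSO wells with enzyme for no effect and DMSO wells lacking enzyme for full effect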
SENP8 block-2: SENP8 protease inhibitors, primary screen, biochemical, luminescence; Sentrin-specific protease 8 (Homo sapiens), Q96LD8; purified SENP8, Z-RLRGG-aminoluciferin cleavage; inhibition, % at 10 µM; 1.2% of 330,000 active; AID 2540, 2010; in the data active = inhibition above about 50%
HSP90 inh: HSP90 inhibitors, primary screen, cell lysate, luminescence; Rabbit reticulocyte lysate, luciferase refolding luminescence, 3 h; 0.91% of 290,000 active; inhibition, % at 5.6 µM; Heat shock protein HSP 90 (rabbit reticulocyte lysate; luciferase refolding); AID 1789, 2009;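 active = inhibition above the screen-wide mean plus 3 SD, computed separately per campaign, cut at about 16% in these data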;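 note: 0% = DMSO wells and 100% = 60 µM geldanamycin wells; inhibitors lower the luminescence because luciferase stays unfolded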
SENP7 inh: SENP7 protease inhibitors, primary screen, biochemical, luminescence, uHTS | 1.5% of 330,000 active | Sentrin-specific protease 7 (Homo sapiens), Q9BQF6 | inhibition, % at 5 µM | recombinant SENP7, Z-RLRGG-aminoluciferin luminescence, 40 min;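 active = inhibition above about 50% at the single test dose, limit read from the data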;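 note: plate controls were DMSO with enzyme for no effect and no enzyme buffer wells for full effect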
SENP8 conf: SENP8 protease inhibitors, retest, confirmation, biochemical, luminescence, single concentration | shares compounds with SENP7 inh | Recombinant SENP8, Z-RLRGG-aminoluciferin luminescence, 60 min | inhibition, % at 12.5 µM | 40% of 6,200 active | AID 488912, 2010;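 active = mean inhibition across replicates above about 50%, limit read from the data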
SENP6 confirm: SENP6 protease inhibitors, confirmation, biochemical, luminescence, single concentration. shares compounds with SENP7 inh. recombinant SENP6, Z-RLRGG-aminoluciferin luminescence. inhibition, % at 12.5 µM. 58% of 6,200 active. AID 488915, 2010
SENP7 confirm: SENP7 protease inhibitors, retest, confirmation, biochemical, luminescence, single concentration; shares compounds with SENP7 inh; recombinant SENP7, Z-RLRGG-aminoluciferin luminescence, 40 min; inhibition, % at 12.5 µM; 69% of 6,200 active
Casp3 SENP sel: caspase-3 protease inhibitors, confirmation, selectivity assay for SENP inhibitor project, biochemical, single concentration. shares compounds with SENP7 inh. purified caspase-3, Z-DEVD-aminoluciferin luminescence, 60 min. inhibition, % at 12.5 µM. 60% of 6,200 active. AID 488918, 2010;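 active = mean inhibition above about 50%, limit read from the data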;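 note: plate controls were enzyme with DMSO for no effect and wells without caspase-3 for full effect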
Target sequence (P42574 28-227 limits assumed): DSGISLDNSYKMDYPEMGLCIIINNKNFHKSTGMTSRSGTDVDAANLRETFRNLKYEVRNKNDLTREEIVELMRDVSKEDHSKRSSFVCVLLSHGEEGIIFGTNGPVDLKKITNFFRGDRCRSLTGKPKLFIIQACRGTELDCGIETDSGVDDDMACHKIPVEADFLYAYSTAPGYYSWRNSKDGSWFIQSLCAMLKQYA
Luc interf: luminescence interference (SENP counter-screen); shares compounds with SENP7 inh; 39% of 6,200 active; inhibition, % at 12.5 µM; Pre-incubated SENP8/Z-RLRGG-aminoluciferin, luciferase luminescence interference; AID 488919;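 active = mean inhibition above about 50% when retested at one dose, limit read from the data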;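 note: plate controls were DMSO wells with completed reaction for no effect and substrate without enzyme for full effect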
Numbers without * were called inactive; i = inactive; x = not tested or not shown.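 Rule for the calls, unless noted: active = mean inhibition above about 50% in the one-dose retest (limit read from the data); inactive = the rest.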

SMILES | SENP8 block-1 | SENP6 block | SENP8 block-2 | HSP90 inh | SENP7 inh | SENP8 conf | SENP6 confirm | SENP7 confirm | Casp3 SENP sel | Luc interf
CC1=NN(C(N)=S)C(=O)C1N=Nc1ccc(C)c(Br)c1 (stereo not given) | 18 | 95* | 93* | 2 | 78* | 62* | 53* | 43 | 68* | 36
O=C(Nc1ccc2c(c1)CCC2)c1ccccc1 | 4 | 84* | 82* | 15 | 88* | 90* | 89* | 98* | 88* | 87*
Cc1nnsc1C(=O)N/N=C/c1ccccc1 | 10 | 26 | -11 | -3 | 17 | x | x | x | x | x
Nc1nc(Nc2ccc(Cl)cc2)nc2ccccc12 | -272 | 98* | 95* | 16* | 97* | 96* | 97* | 101* | 93* | 95*
Cc1cc(Cl)nc(Cl)c1C(=O)NCCc1ccccc1 | 11 | -4 | 1 | x | -3 | x | x | x | x | x
CN(CCC#N)C(=O)CSc1nc2scc(-c3ccccc3)c2c(=O)[nH]1 | 9 | -17 | -19 | 4 | -5 | x | x | x | x | x
CCc1ccc2oc(-c3cc(N)ccc3O)nc2c1 | -138 | 97* | 94* | 0 | 92* | 68* | 94* | 99* | 86* | 16
O=C(Nc1ccc(C(=O)N2CCCCC2)cc1)c1cccs1 | 10 | 66* | 47 | -2 | 60* | 48 | 47 | 78* | 83* | 59*
COc1ccccc1NC(=S)N(Cc1ccc(C)cc1)Cc1ccccn1 | 27 | -6 | -1 | -2 | 4 | x | x | x | x | x
Cc1ccsc1/C=C/c1ccc2cccc(O)c2n1 | -41 | 94* | 86* | 2 | 91* | 95* | 97* | 101* | 91* | 84*
Cc1nc(SCCC(=O)O)c2cc(-c3ccccc3)sc2n1 | -83 | 72* | 71* | 1 | 60* | 46 | 76* | 14 | 82* | 48
CCOC(=O)c1ccc(N/C=C/C(=O)c2ccccc2)cc1 | -469 | 93* | 84* | 2 | 95* | 13 | 57* | 24 | 67* | 9
Cc1cccc(-n2ncc3c(N(CCO)CCO)ncnc32)c1 | 3 | -5 | -8 | -4 | 7 | x | x | x | x | x
CCOC(=O)[C@]12CCC=C1N(CCC1=CCCCC1)C(=O)[C@H](CC(=O)NCCCN1CCCC1=O)C2 | 23 | x | x | x | x | x | x | x | x | x
Cc1c(NC(=S)NC(=O)c2cccc(Cl)c2)c(=O)n(-c2ccccc2)n1C | -1 | -2 | 6 | -2 | 2 | x | x | x | x | x
O=C(/C=C/Nc1ccc(Nc2ccccc2)cc1)c1cccs1 | 16 | x | x | 2 | x | x | x | x | x | x
CCOC(=O)c1cnc2cc3c(cn2c1=O)CCCC3 | -399 | -4 | -3 | -1 | -3 | x | x | x | x | x
O=C(c1ccccc1F)N1CCN(c2ccc([N+](=O)[O-])c(NCC3CCCO3)c2)CC1 (stereo not given) | 24 | 2 | 4 | -1 | 54* | -12 | -8 | -10 | 3 | -2
N#Cc1ccsc1NC(=O)CSc1nncs1 | -4 | 95* | 95* | x | 97* | 97* | 97* | 102* | 98* | 84*
Cc1ccc(NC(=O)CN2C(=O)N/C(=C\c3ccco3)C2=O)cc1 | -52 | 2 | 4 | x | 2 | x | x | x | x | x
Cc1ccc(C(=O)N/C(=C\c2ccc(-c3ccccc3[N+](=O)[O-])o2)C(=O)NCCCN(C)C)cc1 | -6 | 50* | 26 | 1 | 15 | 13 | 35 | 13 | 2 | 0
COc1ccc(C2c3ccc(O)cc3Oc3ncn(Cc4ccccc4)c(=N)c32)cc1OC (stereo not given) | -57 | -3 | 1 | 10 | -1 | x | x | x | x | x
Cc1cccc(C)c1NC(=O)CN(C)C(=O)C(c1ccccc1)c1ccccc1 | 4 | 13 | 1 | -2 | 91* | -4 | -3 | -7 | -3 | -4
Cc1cccc(N=Cc2cc3c(cc2[N+](=O)[O-])OCO3)c1 | -116 | 30 | -5 | 4 | -3 | x | x | x | x | x
CC(C)Cc1cc(C(=O)N2CCCC(C(=O)c3cc(F)ccc3F)C2)no1 (stereo not given) | 10 | 11 | 6 | -7 | -3 | x | x | x | x | x
SMILES | SENP8 block-1 | SENP6 block | SENP8 block-2 | HSP90 inh | SENP7 inh | SENP8 conf | SENP6 confirm | SENP7 confirm | Casp3 SENP sel | Luc interf
CC1=NN(C(N)=S)C(=O)C1N=Nc1ccc(Cl)cc1Cl (stereo not given) | 30 | 91* | 94* | 10 | 36 | 81* | 86* | 94* | 72* | 67*
Cc1cccc(OCC(=O)Nc2nnc(-c3ccco3)s2)c1 | -256 | -3 | -8 | -4 | -5 | x | x | x | x | x
COc1nc(C)ccc1-c1noc(-c2cccnc2)n1 | 6 | -18 | -13 | -5 | -10 | x | x | x | x | x
CC(C)C[C@H](NC(=O)NCc1ccc(F)cc1)C(=O)O | 11 | -2 | 6 | -1 | 8 | x | x | x | x | x
O=C(/C=C/c1ccccc1[N+](=O)[O-])NCCN1C(=O)S/C(=C\c2ccc(F)cc2)C1=O | 19 | 18 | -11 | -3 | 81* | -10 | -3 | -6 | 5 | 3
CCCC(=O)Nc1ccc2oc(-c3cncc(Br)c3)nc2c1 | -417 | 49 | 23 | -6 | 50 | x | x | x | x | x
O=C(Nc1ccc2ccccc2c1)c1ccccc1F | 8 | 86* | 82* | 16 | 92* | 64* | 89* | 98* | 82* | 88*
COc1ccc2nc(NC(=O)c3cc(C)oc3C)sc2c1 | -83 | 88* | 90* | 2 | 101* | -20 | 94* | 102* | 96* | 63*
Cc1csc2c(N3CCN(C(=O)NC(C)(C)C)CC3)ncnc12 | 19 | -43 | 1 | 1 | 7 | x | x | x | x | x
CCN(CC)C(=O)CSc1ncnc2c(-c3cccs3)nsc12 | i | 57* | 21 | -1 | 35 | 15 | 8 | 7 | 8 | -4
CCCN(C(=O)CSc1n[nH]c(-c2ccc(OC)cc2)n1)c1c(N)n(Cc2ccccc2)c(=O)[nH]c1=O | 4 | -6 | -6 | x | 11 | x | x | x | x | x
COc1cccc2sc3cc(NCc4ccc5c(c4)OCO5)ccc3c(=O)c12 | -487 | 11 | 14 | x | 58* | 2 | 2 | 3 | 15 | 12

Screening results as filed in PubChem.
